Screening results (PubChem)
Compounds with a hit are over-represented: about 9.4% of the library has one in this group of screens.
FLuc counter: inhibits or activates purified firefly luciferase, miR-21 counter-screen; purified FLuc, Km substrates, luminescence inhibition; Potency, µM (highest dose often 57.5 µM), for the others: top-dose activity change, negative = inhibition, usual class: inhibitors; actives 6.9% (n = 360,000); AID 588342;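 note: plate controls were vehicle for no effect and reference inhibitor for full effect; nearly all actives have a fitted effect of over 55% in size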
Target sequence (P08659 whole entry, looked up): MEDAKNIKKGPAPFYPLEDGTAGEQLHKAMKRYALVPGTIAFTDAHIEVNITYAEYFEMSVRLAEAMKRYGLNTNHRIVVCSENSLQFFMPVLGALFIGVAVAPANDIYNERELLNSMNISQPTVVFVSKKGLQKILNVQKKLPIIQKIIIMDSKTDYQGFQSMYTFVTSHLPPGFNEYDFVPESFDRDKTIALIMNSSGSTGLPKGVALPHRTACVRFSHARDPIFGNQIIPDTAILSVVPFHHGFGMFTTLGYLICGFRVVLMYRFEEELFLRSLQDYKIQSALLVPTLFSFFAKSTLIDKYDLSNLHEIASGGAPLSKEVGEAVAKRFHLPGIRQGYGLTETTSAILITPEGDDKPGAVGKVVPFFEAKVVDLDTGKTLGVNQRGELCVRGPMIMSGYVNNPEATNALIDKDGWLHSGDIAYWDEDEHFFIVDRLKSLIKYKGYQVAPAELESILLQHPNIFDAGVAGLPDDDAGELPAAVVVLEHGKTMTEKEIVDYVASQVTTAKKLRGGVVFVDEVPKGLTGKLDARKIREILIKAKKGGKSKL
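Biochemical qHTS of compounds, final roughly 60 µM downward over six points, against 10 nM purified firefly luciferase using Km concentrations of substrates (10 uM D-luciferin, 10 uM ATP) in Tris acetate pH 7.5 buffer; luminescence output.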
ELG1 genotoxic: induces genotoxicity in HEK293T cells with luciferase-tagged ELG1. HEK293T ELG1-luciferase reporter, luminescence, 16 h. Potency, µM (doses to about 46 µM), for the others: at the top dose activity change, positive = activation, actives largely listed as activators. actives 1.3% (n = 330,000); note: % of control where 0% means no effect; nearly all actives have a fitted effect of over 60% in size
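Step 1: seed 2,000 HEK293T ELG1-luciferase cells per well. Step 2: add compound or DMSO, incubate 16 hr at 37 °C. Step 3: ONE-Glo, 30 min at room temperature, read luminescence.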
SMN2 splice up: increases expression of the SMN2 splice variant; Potency, µM (highest dose often 46.1 µM), without a hit: at the top dose activity change, positive = activation, actives largely listed as activators; AID 1458; HEK293 SMN2-luciferase splicing reporter, luminescence, 30-36 h; actives 2.8% (n = 210,000); note: % of control where 0% means no effect; nearly all actives have a fitted effect of over 55% in size
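HEK293 cells carry an SMN2 minigene-luciferase reporter in which exon 7 inclusion puts luciferase in frame. Cells were seeded at 2000 cells/well, attached for 10-12 hours, then exposed to compounds for 30-36 hours at 37C before ONE-Glo luminescence.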
Rab9 prom act: activates the Rab9 promoter; Huh7 Rab9 promoter-luciferase reporter, luminescence, 24 h; Potency, µM (doses to about 9.22 µM), for the others: top-dose activation, negative = inhibition, actives largely listed as activators; actives 2.8% (n = 320,000); AID 485297; note: % of control where 0% means no effect; nearly all actives have a fitted effect of over 60% in size
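Luciferase signal after 10 min detection reagent at ambient indicates Rab9 promoter upregulation; stably transfected Huh7 cells were treated 24 h with compound in DMSO at 37 °C, 5% CO2.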
ELG1 repair inh: blocks ELG1-dependent DNA repair in HEK293T cells | HEK293T ELG1-luciferase reporter, luminescence, 16 h; DNA damage induced by 5-fluorouridine | Potency, µM (series often up to 46.1 µM), inactives show at the top dose activity change, negative = inhibition, hits mostly inhibitors | actives 2.3% (n = 330,000); note: % is set by controls: 0 for no effect and ±100 for the full control effect; nearly all actives have a fitted effect of over 55% in size
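Luminescence from the luciferase reporter, measured 30 min after ONE-Glo reagent at room temperature, was the read-out. Beforehand, 2,000 cells per well were exposed for 16 hr at 37 °C to 5-fluorouridine together with compound or vehicle.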
NPC1 promoter act: NPC1 promoter activation | Huh7 NPC1 promoter luciferase reporter, 24 h | Potency, µM (doses to about 9.22 µM), inactives show top-dose activation, hits mostly activators | actives 2.4% (n = 320,000); note: % of control where 0% means no effect; nearly all actives have a fitted effect of over 60% in size
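NPC1 promoter–luciferase Huh7 cells; 24 h compound; luminescence.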
* hit, by the source's call; u = inconclusive; x = not tested or not shown; [ ] = another dose, or the depositor's remark. Calls come from the whole dose curve; as a rule, active = well fitted curve in the direction sought with a large enough effect; inconclusive = small, poorly fitted or top-dose-only effect, or another doubt; inactive = no such curve, though single readings can be large; an effect the other way counts as inactive or inconclusive. Potency is the fitted concentration of half-maximal effect.

SMILES | FLuc counter | ELG1 genotoxic | SMN2 splice up | Rab9 prom act | ELG1 repair inh | NPC1 promoter act
CC(C)(C)C(=O)Nc1ccc2oc(-c3cc(F)c(F)cc3Cl)nc2c1 | 2.7µM* | 5.2µM* | 25% | 4.5µM* | u | u
Cc1c(C(=O)Nc2ccc(F)cc2F)oc2ccc3c(c12)C(=O)CC(C)(C)O3 | 1.1µM* | x | x | x | x | x
O=C(CSc1nnc(-c2ccc(O)cc2)o1)Nc1ccc2c(c1)OCCO2 | u | 15% | 16µM* | 4µM* | u | 3.2µM*
Cc1noc(C)c1-c1nccc(N2CCNCC2)n1 | x | x | 14% | x | x | x
CCn1c(NCc2ccc(OC)cc2)nc2ccccc21 | u | 11% | x | 7% | u | 1%
O=C(O)Cn1c(SCc2ccccc2)nc2ccccc21 | u | 7% | -3% | 4% | 12% | -1%
COc1cccc(-c2nc3c(c(SCC(=O)Nc4cccc(C)c4C)n2)Cc2c(CO)cnc(C)c2O3)c1 | -8% | x | x | x | x | x
O=C(CCS(=O)(=O)c1ccccc1)Nc1ccc(Cl)cn1 | u | 15% | x | u | u | 6%
O=C(CN1CCN(c2ccc(O)cc2)CC1)Nc1ccc2c(c1)OCCCO2 | -2% | -2% | x | -6% | 18µM* | -1%
Cc1ccc2c(c1)c1ncnc(N3CCOCC3)c1n2C | 15µM* | 7% | -19% | 0% | u | -1%
Cc1cccc(C)c1OCCCn1c(CCNC(=O)C2CCCCC2)nc2ccccc21 | 1% | x | -11% | x | x | x
COc1ccccc1N/N=C/c1c(CO)cnc(C)c1O | 13µM* | 8% | -12% | -6% | 11% | -3%
COc1cccc(/C=N/Nc2nc3ccccc3n3cnnc23)c1 | -6% | -1% | -6% | -7% | u | -1%
COc1ccc(CNC(=O)CCC2N=C3c4ccccc4N=C(SCC(=O)NCCc4ccc(OC)c(OC)c4)N3C2=O)cc1 (stereo not drawn) | -1% | x | x | x | x | x
Cc1ccc(NC(=O)c2ccncc2)cc1S(=O)(=O)N(C)C | -5% | 0% | 4% | 7% | 15% | 1%
O=C(Nc1ccccc1C(F)(F)F)c1cc(-c2ccccc2O)on1 | -21% | 17% | u | 4µM* | u | u
NNC(=O)CS(=O)(=O)Nc1ncccn1 | x | x | -8%[9.22 µM] | x | x | x
c1ccc(-c2ccc(N3CCCC4(CCNCC4)C3)cc2)cc1 | x | x | -55% | x | x | x
Clc1ccc(N=c2ssnc2Cl)cc1 | u | -6% | -34% | 1% | 16µM* | 3%
N#C/C(=C\c1ccc(Cl)cc1Cl)c1nc(-c2cccc(Cl)c2)cs1 | -2% | x | -8% | x | x | x
Cc1ccccc1/C=N\NC(=O)c1ccc(Cn2cccn2)o1 | 17µM* | -3% | -2% | -3% | 8% | 0%
C=CCn1c(SCC(C)=O)nnc1-c1cc(-c2ccccc2)sc1N | -2% | -6% | -60% | -7% | 26µM* | -1%
O=C1C(C=NCCCN2CCOCC2)=C(O)c2ccccc21 | u | 15% | -9% | 4% | u | -5%
Cn1c(SCC(=O)N2CCOCC2)nnc1-c1cccc(NC(=O)c2ccccc2F)c1 | 1% | 2% | 10% | -1% | 4% | -1%
O=C(CSc1nnc(NC(=O)c2cccc(Cl)c2)s1)NCC1CCCO1 (stereo not drawn) | 6.7µM* | u | x | 23% | u | 20%
